Measurements published in PubChem BioAssay AID624297 (National Center for Advancing Translational Sciences (NCATS), 2012).
The whole screen tested about 340,000 compounds, of which about 6,200 (1.8%) were called active. Inconclusive results (about 10%) are left out. This is one part of a sample in which actives are shown more often than they occur. A number with no mark means an inactive call. The call rests on the fitted dose curve; in most records, active means well fitted activation curve with a large enough effect; inconclusive means small, poorly fitted or top-dose-only effect; inactive means no such curve, though single readings can be large or run the other way.

Assay: A quantitative high throughput screen for small molecules that induce DNA re-replication in SW480 colon adenocarcinoma cells. Further: nearly all actives have a fitted effect of over 55% in size. On re-replication activation: % of control where 0% means no effect.
Conditions: Hoechst DNA content imaging, 48 h; series mostly up to 46.1 µM; re-replication activation: at the top concentration
How it was run: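 SW480 cells exposed to compounds for 48 hr at 37 C, 5% CO2, then Hoechst-stained 40 min. Nuclear DNA content imaged by fluorescence scanning (405 nm excitation, 500-530 nm emission); re-replication scored as increased high-intensity nuclei.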
Potency means the concentration at half of the fitted maximal effect.

| Structure (SMILES) | re-replication activation [%] | Potency |
| --- | --- | --- |
| Cc1ccc(C(=O)CNc2ccc(F)cc2)cc1 | 5.96 | – |
| CC(C)(C)S(=O)(=O)N1Cc2cc(CO)cc(CCO)c2[C@H]1CCO | -0.352 | – |
| CCOc1ccc2ccccc2c1/C=N/NC(=O)c1c(C)cc(C)[nH]c1=O | – | 23.1 µM (active) |
| COc1ccccc1NC(=O)CN(c1ccccc1OC)S(=O)(=O)c1ccccc1 | -10.6 | – |
| CC1C(C)N(C(=O)CCl)c2ccccc2N1C(=O)CCl (stereo unspecified) | – | 5.17 µM (active) |
| Cc1nnc(N/N=C/C2CC=CCC2)[nH]c1=O (stereo unspecified) | -14 | – |
| Cn1c(NC(=O)c2ccccc2)nc2ccccc21 | -10.1 | – |
| CCOc1ccc(C(=O)Nc2cc(OC)ccc2OC)cc1 | -6 | – |
| O=C(NCCC(=O)N1O[C@@H]2C=C[C@H]1C2)OCC1c2ccccc2-c2ccccc21 | 0.0882 | – |
| O=C(c1cccs1)N1CCCC(c2nc(-c3ccc(F)cc3)no2)C1 (stereo unspecified) | -0.305 | – |
| COc1cc2[nH]c(O)c(C=O)c2cc1OC | -6.01 | – |
| C[C@@H]1CN([C@H](C)CO)C(=O)c2cc(NC(=O)NC3CCCCC3)ccc2O[C@H]1CN(C)S(C)(=O)=O | -8.58 | – |
| O=C(Nc1ccc(N2CCOCC2)cc1)c1cccc(S(=O)(=O)N2CCOCC2)c1 | 3.61 | – |
| O=C1Cc2cc(S(=O)(=O)Nc3cccc(F)c3)ccc2N1 | -6.13 | – |
| Cc1cc(C)nc(N2CCC(C(=O)Nc3ccc4c(c3)OCCO4)CC2)n1 | 8.19 | – |
| COc1ccc(/C=C/C(=O)Nc2cccnc2)cc1OC | -1.89 | – |
| COc1ccccc1N1CCN(CC(=O)NC(=O)NCc2ccco2)CC1 | – | 5.8 µM (active) |
| CCOC(=O)c1c(C)c(C(=O)NCCc2ccc(S(N)(=O)=O)cc2)c(C)n1CC | -3.88 | – |
| c1ccc(-n2nnnc2N2CCOCC2)cc1 | -0.759 | – |
| CN1CCN(CCCNC(=O)c2ccc(/C=C3\Oc4ccccc4N(Cc4ccc(Cl)cc4)C3=O)cc2)CC1 | 6.87 | – |
| CCc1ccc(C(=O)C(C)OC(=O)CN2C(=O)NC3(CCCC3)C2=O)cc1 (stereo unspecified) | – | 3.26 µM (active) |
| O=C(Nc1cccc(S(=O)(=O)N2CCOCC2)c1)C12CC3CC(CC(C3)C1)C2 | -3.63 | – |
| C=C1c2cccc(OC)c2O[C@H](C(=O)OCC)[C@@H]1CCCCCC | – | 20.6 µM (active) |
| Cc1nnc(Sc2nc3c(c(=O)[nH]c(=O)n3C)n2Cc2ccccc2)s1 | -6.16 | – |

| Structure (SMILES) | re-replication activation [%] | Potency |
| --- | --- | --- |
| Nc1ccc2c(c1)C(=Cc1cccnc1)c1ccccc1-2 | 2.27 | – |
| Cc1noc(C)c1NC(=O)Nc1ccc2c(c1)C(=O)N([C@H](C)CO)C[C@H](C)[C@@H](CN(C)C(=O)Nc1ccc(C(F)(F)F)cc1)O2 | -53.2 | – |
| CCOC(=O)C(C)n1cnc2c(nnn2-c2cccc(OC)c2)c1=O (stereo unspecified) | -20 | – |
| O=C(NCCN1CCOCC1)c1ccc(/C=C2\Sc3ccccc3N(Cc3ccc(F)cc3)C2=O)cc1 | 662 | – |
| COc1ccc(S(=O)(=O)N(CC(=O)N/N=C/c2ccccc2C(=O)O)c2ccccc2OC)cc1 | -2.38 | – |
| Cc1c(C)n(Cc2ccc(Cl)cc2)c2ccc(C(=O)NCCCN3CCOCC3)cc12 | – | 20.6 µM (active) |
| c1ccc2sc(NN=C3CCCC3)nc2c1 | 1.2 | – |
| Cc1[nH]c2ccc(C(=O)N3CCN(C)CC3)cc2c1C | -8.89 | – |
| C[n+]1cccc(C(=O)O)c1 | -9.96 | – |
| CN(NC(=O)c1ccccc1F)c1nc(C(F)(F)F)nc2ccccc12 | – | 0.517 µM (active) |
| Cn1cncc1C#Cc1c(-c2ccsc2)sc2ccccc12 | 4.17 | – |
| COc1ccc(C(=O)COC(=O)CN2C(=O)C3CC=CCC3C2=O)c(OC)c1 (stereo unspecified) | 2.53 | – |
| O=C(CNC(=O)c1cc(S(=O)(=O)N2CCOCC2)ccc1N1CCCC1)Nc1ccc(F)c(F)c1 | -6.04 | – |
| COc1ccc(C(=O)NCC(=O)N/N=C/c2ccc([N+](=O)[O-])o2)cc1OC | – | 11.6 µM (active) |
| Cc1cc(Cl)ccc1OCCCC(=O)NCc1ccncc1 | 2.62 | – |
| COC(=O)c1c(NC(=O)C2CC(C)=C(C)CC2C(=O)O)sc2c1CCCCC2 (stereo unspecified) | -9.14 | – |
| Cc1ccc(S(=O)(=O)N2CCN(C(=O)Cn3c(=O)cnc4ccccc43)CC2)c(C)c1 | -2.69 | – |
| CCOC(=O)c1ccccc1NS(=O)(=O)c1c(C)nc2sccn2c1=O | -10.1 | – |
| O=C(Nc1nnc(Cc2ccccc2)s1)c1cnccn1 | -0.0264 | – |
| CCCN(C(=O)CSc1nnc(N)s1)c1c(N)n(Cc2ccccc2)c(=O)[nH]c1=O | 26.3 | – |
| C=CCC[C@H](Cc1ccc(F)cc1)C(=O)OC[C@@H](NC(=O)[C@@H](CC=C)CC(=O)N[C@H](CO)Cc1ccccc1)C(C)(C)C | 0.781 | – |
| Nc1ccc2c(c1)C(O)c1ccc(Cl)cc1-2 (stereo unspecified) | 21.7 | – |
| O=C(NCC(c1cccs1)N1CCOCC1)c1cc(-c2ccccn2)nc2ccccc12 (stereo unspecified) | 1.98 | – |
| O=C(COC(=O)c1ccc(O)cc1O)c1ccc2c(c1)OCCO2 | -1.61 | – |

| Structure (SMILES) | re-replication activation [%] | Potency |
| --- | --- | --- |
| COc1ccccc1CCNC(=O)C(=O)NCCC1CCCCN1S(=O)(=O)c1cccs1 (stereo unspecified) | -550 | – |
| O=C(Nc1ccccc1Cl)Nc1cccc2cccnc12 | -32.8 | – |
| Cc1cccc(NC(=O)c2ccc([N+](=O)[O-])o2)c1 | – | 3.66 µM (active) |
| CN1c2ccc(C=O)c3c(C=O)ccc(c23)N(C)C1(C)C | – | 3.26 µM (active) |
| Cc1cc(=O)oc2cc(OCCC[n+]3ccccc3)ccc12 | -9.83 | – |
| CC(C)NC(=O)Nc1cccc2c1O[C@@H](CN(C)S(=O)(=O)c1ccc(F)cc1)[C@@H](C)CN([C@H](C)CO)C2=O | 16 | – |
| N#Cc1c(C(F)(F)F)cc(-c2ccc(Cl)cc2)nc1SCC(=O)O | -7.01 | – |
| O=C(Cn1cnc2ccccc2c1=O)NNC(=O)c1ccccc1F | -0.586 | – |
| CC1CN(Cc2ccccc2)C(=S)NC1=O (stereo unspecified) | -6.62 | – |
| O=C(COc1ccc(Cl)cc1)NCCC1=CCCCC1 | 0.0093 | – |
| CCOc1ccc(C2C(C(=O)NC)=C(C)Nc3nc4ccccc4n32)cc1OC (stereo unspecified) | -12.1 | – |
| O=C(CCC(=O)N1CCN(S(=O)(=O)c2ccc(Cl)cc2)CC1)NCc1cccc(C(F)(F)F)c1 | -18.8 | – |
| O=C(Cc1ccc(Cl)cc1)NC(=S)Nc1ccccc1O | 2.2 | – |
| CN(CCc1ccccc1)C(=O)c1cccc(NC(=O)Cc2cccc(NC(=O)C3CCCN(C(=O)C4CCC4)C3)c2)c1 (stereo unspecified) | -30.2 | – |
| COc1ccccc1CNC(=O)c1ccc(Cl)c(S(=O)(=O)N2CCCC2)c1 | -7.01 | – |
| CCC(C)N1C(=O)S/C(=C/c2ccc(Sc3nc4ccccc4[nH]3)o2)C1=O (stereo unspecified) | – | 18.4 µM (active) |
| COc1ccc(C)cc1NC(=O)CSc1cccc[n+]1[O-] | -10.9 | – |
| CCOc1ccccc1NC(=O)Cc1cccs1 | -0.185 | – |
| O=C1CC(c2ccccc2)C(=O)N2C(=O)CC(c3ccccc3)C(=O)N12 (stereo unspecified) | -19.3 | – |
| CCCNC(=S)NC1CC2CCCC(C1)N2CC(C)C (stereo unspecified) | – | 20.6 µM (active) |
| COC(=O)C1=C(C)N(c2ccc(Br)cc2)C(=O)/C1=C\c1ccco1 | -1.99 | – |
| Cc1ccc(S(=O)(=O)N(C)C2(C)CCS(=O)(=O)C2)cc1 (stereo unspecified) | -6.3 | – |
| Cc1cc(C(=O)Nc2c(C)n(C)n(-c3ccccc3)c2=O)cs1 | -10.3 | – |
| CCCCN1CC(CO)Oc2cccc(F)c2S1(=O)=O (stereo unspecified) | -13 | – |

| Structure (SMILES) | re-replication activation [%] | Potency |
| --- | --- | --- |
| CCN(c1ccccc1)S(=O)(=O)c1ccc(C(=O)Nc2ccccc2OC)cc1 | 9.42 | – |
| CCCCOc1ccc(C(=O)NN2CCN(C)CC2)cc1 | 3.08 | – |
| CCn1c(=N)c(S(=O)(=O)c2ccc(F)cc2)cc2c(=O)n3ccccc3nc21 | – | 20.6 µM (active) |
| Cc1cc(C)c([N+](=O)[O-])cc1-c1ccc(/C=N/NC(=O)c2nonc2N)o1 | -0.463 | – |
| Cc1nnc(N/N=C/c2ccccn2)[nH]c1=O | – | 1.3 µM (active) |
| CCN(CC)S(=O)(=O)c1ccc(N2CCCC2)c(NC(=O)c2ccc([N+](=O)[O-])o2)c1 | – | 13 µM (active) |
| Cc1cccc(N(CC(=O)N=Nc2c(O)[nH]c3ccccc23)S(C)(=O)=O)c1C | -0.526 | – |
| O=C(Nc1cccc2ncccc12)c1ccc(-c2ccc(Cl)cc2Cl)o1 | 0.657 | – |
| Cc1ccc(S(=O)(=O)C2(S(=O)(=O)c3ccc(C)cc3)CCCC2)cc1 | – | 4.47 µM (active) |
| CC[C@]12c3[nH]c4ccc(Cl)cc4c3CCN1C(=O)[C@@H](CC(=O)NCCN1CCOCC1)C[C@@H]2C(=O)N1CCN(C(=O)C2CC2)CC1 | -1.66 | – |
| COc1ccc(/C=C(\NC(=O)c2ccc(OC)c(OC)c2)C(=O)NCCc2c[nH]c3ccccc23)cc1 | -1.59 | – |
| CC(=O)Nc1ccc(Nc2nc3c(S(=O)(=O)c4ccc(C)c(C)c4)nnn3c3ccccc23)cc1 | – | 18.4 µM (active) |
| O=C(COC(=O)C1CCCO1)Nc1nc(-c2ccc(F)cc2)cs1 (stereo unspecified) | 4.83 | – |
| COc1ccc(/C=C/C(=O)OCC(=O)NC2CCCCCC2)cc1OC | -8.91 | – |
| O=S(=O)(Cc1ccc(Cl)cc1Cl)c1ccc(Cl)cc1 | – | 1.3 µM (active) |
| CC(=O)NC(=O)c1ccccc1O | -1.55 | – |
| C#CCNC(=O)C1=C[C@@H](c2ccccc2)[C@H](CCCO)[C@@H](OCC)O1 | – | 23.1 µM (active) |
| O=C(CN1CCN(c2ccccc2O)CC1)NC(=O)NCc1ccccc1 | 14.8 | – |
| COC(=O)C1=C(C)N(C)C(=O)NC1c1ccc([N+](=O)[O-])o1 (stereo unspecified) | – | 23.1 µM (active) |
| Cc1cc(NC(=O)CSc2nnc(-c3ccco3)n2N)no1 | -6.78 | – |
| C[C@@H]1CN([C@@H](C)CO)C(=O)c2cc(NC(=O)C3CC3)ccc2O[C@H]1CN(C)C | -5.73 | – |
| C=CCn1c(SCC(=O)c2c(N)n(C)c(=O)n(C)c2=O)nc2sc(CC)cc2c1=O | -1.6 | – |
| COc1cc(S(=O)(=O)N2CCN(C(=O)C3CC3)CC2)ccc1NC(C)=O | 1.84 | – |
| COc1ccc(/C=C2\N=C3CCCN3C2=O)cc1 | -18.8 | – |
